MEX-5 binding: C. elegans MEX-5 TCR-2 RNA binding activity. activity score (negative = inhibition of binding), % at 10 µM. MEX-5/FITC-TCR2 RNA binding, fluorescence polarization; active compounds read low. Q9XUB2. AID 1832. actives 0.38% (n = 300,000);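 active = inhibition past about -25% in most replicates, and total fluorescence under double the plate's negative control median, limit read from the data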;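 also: 0% = DMSO and -100% = 5 µM competing unlabeled TCR2 RNA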
Bcl-xL primary: blocks human Bcl-xL binding to Bim BH3 peptide. actives 0.7% (n = 320,000). Q07817. GST-Bcl-xL / FITC-Bim BH3 peptide fluorescence polarization. inhibition, % at 10.9 µM;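 active = inhibition above the mean of all tested compounds plus 3 SD, cutoff set per campaign, cut at about 30% in these data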;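 also: 0% = DMSO wells and 100% = unlabeled Bim-BH3 peptide competitor; inhibitors lower millipolarization by displacing the labeled peptide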
LANA-H2B inh: blocks KSHV LANA binding to histone H2A/H2B. cell-free LANA-H2A/H2B peptide, fluorescence polarization. inhibition, % (no concentration beside the values). AID 2629. Q9QR71. actives 0.6% (n = 320,000); in the data active = inhibition mostly above about 10%, no sharp cut-off; inactive = mostly below about 6.7%
GLD-1 RNA inh: GLD-1-TGE RNA interaction inhibition (C. elegans); purified GLD-1 + fluorescein TGE RNA, fluorescence polarization; inhibition, % at 5.96 µM; AID 2280; Q17339; actives 0.44% (n = 320,000);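 active = percent inhibition above a per-plate cutoff, the plate mean of test compounds plus 3 SD, cut at about 30% in these data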;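 also: 0% = DMSO wells with GLD-1 and probe and 100% = wells lacking GLD-1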
CR mimetic SO: caloric restriction mimetics inhibiting age-related superoxide in yeast | S. cerevisiae aged cells, superoxide DHE fluorescence; active compounds read low | AID 2690 | actives 0.18% (n = 330,000) | superoxide response (% of plate mean), % at 10 µM;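 active = superoxide response under a set limit, about three screen SD below normal, cut at about 65% in these data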;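 also: yeast aged for seven days with compound at 30 °C before DHE staining; 100% = average MFI of all compound-treated wells on the plate with controls excluded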
MCL1-BIM inh: disrupts human MCL1 binding to BIM-BH3 peptide. Q07820. GST-MCL1 / FITC-Bim-BH3 fluorescence polarization. inhibition, % at 10.9 µM. actives 0.68% (n = 320,000). AID 2057;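 active = inhibition above the mean inhibition of all tested compounds plus 3 SD, set per campaign, cut at about 40% in these data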;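 also: 0% = DMSO wells and 100% = unlabeled Bim-BH3 peptide control; higher means more loss of mP so more displacement of Bim peptide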
Target sequence (Q07820 whole entry, looked up): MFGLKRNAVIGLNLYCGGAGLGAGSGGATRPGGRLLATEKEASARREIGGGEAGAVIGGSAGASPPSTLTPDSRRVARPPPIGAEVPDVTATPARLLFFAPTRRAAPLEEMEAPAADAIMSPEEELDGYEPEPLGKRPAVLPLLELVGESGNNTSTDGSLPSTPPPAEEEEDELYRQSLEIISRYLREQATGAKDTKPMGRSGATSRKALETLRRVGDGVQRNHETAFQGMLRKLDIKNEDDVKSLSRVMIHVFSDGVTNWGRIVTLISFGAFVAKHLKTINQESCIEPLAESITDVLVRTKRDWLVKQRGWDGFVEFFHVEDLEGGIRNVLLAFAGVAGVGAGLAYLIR
* hit, by the source's call. Rows were chosen to be rich in hits. Some 1.9% of all compounds tested hit in one or more screens of this group.

How did C=CCOc1ccc(C2C(C(=O)c3ccco3)=C(O)C(=O)N2c2nnc(C)s2)cc1 (stereo unspecified) do in these assays?
MEX-5 binding: -7; Bcl-xL primary: 33*; LANA-H2B inh: 5; GLD-1 RNA inh: 21; CR mimetic SO: 110; MCL1-BIM inh: 27

What do the screens show for `COc1ccc(C(=O)NCC(=O)N2CCN(c3ncccn3)CC2)cc1OC`?
Bcl-xL primary: 0; GLD-1 RNA inh: -5; CR mimetic SO: 80; MCL1-BIM inh: 2

What do the screens show for `CS(=O)(=O)N(CC(=O)NCCSc1ccc(Cl)cc1)c1ccc2c(c1)OCO2`?
MEX-5 binding: -2; Bcl-xL primary: -4; LANA-H2B inh: 19*; GLD-1 RNA inh: 3; CR mimetic SO: 111; MCL1-BIM inh: 2

What do the screens show for `CCC(C)[C@H](NC(=O)NCCC1=CCCCC1)C(=O)O` (stereo partly specified)?
MEX-5 binding: -1; Bcl-xL primary: 6; LANA-H2B inh: 35*; GLD-1 RNA inh: -1; CR mimetic SO: 101; MCL1-BIM inh: -3

Results for C[n+]1c(/C=C/c2ccc(O)cc2)ccc2ccccc21 ?
MEX-5 binding: 20; Bcl-xL primary: -20; LANA-H2B inh: -6; GLD-1 RNA inh: -180; CR mimetic SO: 92; MCL1-BIM inh: -35

Results for COc1ccccc1C(=O)CC(=O)c1ccccc1 ?
MEX-5 binding: 1; Bcl-xL primary: 1; LANA-H2B inh: 17*; GLD-1 RNA inh: 4; CR mimetic SO: 102; MCL1-BIM inh: 7

Results for COc1ccc(N=Nc2[nH]c3ccc(C)cc3c2O)cc1 ?
MEX-5 binding: 2; Bcl-xL primary: -7; LANA-H2B inh: 0; GLD-1 RNA inh: -5; CR mimetic SO: 92; MCL1-BIM inh: -10

How did COc1ccc(C(=O)NNC(=O)c2ccc(S(=O)(=O)N3CCOCC3)cc2)cc1 do in these assays?
MEX-5 binding: 0; Bcl-xL primary: 6; LANA-H2B inh: -3; GLD-1 RNA inh: 6; CR mimetic SO: 88; MCL1-BIM inh: 13

What do the screens show for `CC(=O)C(=Nc1ccccc1Cl)NNc1ccc(Cl)cc1`?
MEX-5 binding: -8; Bcl-xL primary: 31*; LANA-H2B inh: -3; GLD-1 RNA inh: 5; CR mimetic SO: 96; MCL1-BIM inh: 31

Results for COc1ccc(-c2nc(N)nc(C)c2Oc2ccccc2Br)c(O)c1 ?
Bcl-xL primary: 42*; LANA-H2B inh: 2; GLD-1 RNA inh: 17; CR mimetic SO: 95; MCL1-BIM inh: 39

How did CCN1CCN(Cc2ccc(NC(=O)c3ccc(C)c(NC(=O)c4ccno4)c3)cc2C(F)(F)F)CC1 do in these assays?
MEX-5 binding: 3; Bcl-xL primary: 4; LANA-H2B inh: 2; GLD-1 RNA inh: -3; CR mimetic SO: 100; MCL1-BIM inh: 3

What do the screens show for `Cc1cc([N+](=O)[O-])nn1CC(=O)NC1CCCCC1`?
MEX-5 binding: -1; Bcl-xL primary: -1; LANA-H2B inh: 19*; GLD-1 RNA inh: 0; CR mimetic SO: 104; MCL1-BIM inh: -5

What do the screens show for `CCOC(=O)c1c(C)[nH]c(C(=O)COc2ccc3ccc(=O)oc3c2)c1C`?
LANA-H2B inh: -11; GLD-1 RNA inh: 2; CR mimetic SO: 79

How did N#CC(C#N)=C/C(C#N)=C(/N)N1CCN(c2ccc(Cl)cc2)CC1 do in these assays?
MEX-5 binding: 1; Bcl-xL primary: -75; LANA-H2B inh: 18*; GLD-1 RNA inh: -17; CR mimetic SO: 124; MCL1-BIM inh: -112

Results for CCOC(=O)c1c(NC(=O)C(NCCN(C)C)c2ccccc2)sc2c1CCCC2 (stereo unspecified) ?
MEX-5 binding: -3; Bcl-xL primary: 4; LANA-H2B inh: 4; GLD-1 RNA inh: 6; CR mimetic SO: 91; MCL1-BIM inh: 6

What do the screens show for `O=C(Nc1ccccc1)/C(=C\c1ccccc1)NC(=O)c1ccco1`?
MEX-5 binding: 0; Bcl-xL primary: 3; LANA-H2B inh: 3; GLD-1 RNA inh: 3; CR mimetic SO: 92; MCL1-BIM inh: 3

Source: PubChem
